Columns and labels:
Conditions in all cases: concentration: 1 μM, replicates: in singlicate; n = 1
LRRK2 = test system: LRRK2
LTK = test system: LTK
LYN = test system: LYN
LZK = test system: T1, LZK
T1 construct: gene MAP3K13

MAK = test system: MAK
MAP3K15 = test system: MAP3K15
MAP3K1 = test system: MAP3K1
MAP3K2 = test system: MAP3K2
MAP3K3 = test system: MAP3K3
MAP3K4 = test system: MAP3K4
MAP4K2 = test system: MAP4K2
MAP4K3 = test system: MAP4K3
MAP4K4 = test system: MAP4K4
MAP4K5 = test system: MAP4K5
MAPKAPK2 = test system: MAPKAPK2
MAPKAPK5 = test system: MAPKAPK5
MARK1 = test system: MARK1
MARK2 = test system: MARK2
MARK3 = test system: MARK3
MARK4 = test system: MARK4
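Note: KINOMEscan kinase panel screen.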

| Compound | %Inh (LRRK2) [%] | %Inh (LTK) [%] | %Inh (LYN) [%] | %Inh (LZK) [%] | %Inh (MAK) [%] | %Inh (MAP3K15) [%] | %Inh (MAP3K1) [%] | %Inh (MAP3K2) [%] | %Inh (MAP3K3) [%] | %Inh (MAP3K4) [%] | %Inh (MAP4K2) [%] | %Inh (MAP4K3) [%] | %Inh (MAP4K4) [%] | %Inh (MAP4K5) [%] | %Inh (MAPKAPK2) [%] | %Inh (MAPKAPK5) [%] | %Inh (MARK1) [%] | %Inh (MARK2) [%] | %Inh (MARK3) [%] | %Inh (MARK4) [%] |
| --- | --- | --- | --- | --- | --- | --- | --- | --- | --- | --- | --- | --- | --- | --- | --- | --- | --- | --- | --- | --- |
| CNc1cc(-c2ccc3c(N)n[nH]c3c2)nc(N)n1 [GSK2224810] | 0 | 0 | 0 | 18 | 0 | 0 | 0 | 0 | 0 | 0 | 22 | 20 | 0 | 0 | 49 | 0 | 0 | 7 | 0 | 0 |
| Cc1ccccc1-c1cc(-c2c[nH]nc2-c2ccccn2)ccn1 [GW680061] | 23 | 0 | 0 | 4 | 34 | 0 | 10 | 1 | 0 | 14 | 0 | 0 | 0 | 0 | 24 | 0 | 0 | 0 | 0 | 0 |
| COc1ccc(CSc2nnc(-c3ccc4nccn4c3)o2)cc1C(F)(F)F | 0 | 0 | 7 | 18 | 0 | 13 | 15 | 30 | 9 | 12 | 37 | 16 | 7 | 3 | 33 | 27 | 10 | 44 | 0 | 6 |
| Cn1cncc1-c1cc2c(Nc3ccc(OCc4ccccc4)cc3)ncnc2cn1 [GW281179] | 10 | 4 | 0 | 0 | 19 | 0 | 0 | 0 | 0 | 15 | 0 | 0 | 1 | 0 | 24 | 0 | 0 | 0 | 0 | 11 |
| COc1ccc2cc(-c3nc(-c4ccccc4C(C)C)[nH]c3-c3ccncc3)ccc2c1 [SB-660566] | 13 | 3 | 20 | 0 | 0 | 17 | 20 | 28 | 0 | 16 | 0 | 0 | 31 | 3 | 16 | 0 | 7 | 0 | 0 | 3 |
| Cc1ccc(NC(=O)Nc2ccccc2)cc1-c1ccc(C(=O)Nc2ccncc2)cc1 [GSK1398471] | 0 | 0 | 66 | 0 | 17 | 0 | 8 | 0 | 0 | 0 | 0 | 2 | 1 | 0 | 1 | 0 | 0 | 1 | 45 | 0 |
| c1ccc(-c2ccnc3[nH]ccc23)cc1 [SB-693578] | 44 | 0 | 0 | 11 | 0 | 26 | 19 | 50 | 5 | 12 | 32 | 22 | 0 | 0 | 26 | 0 | 100 | 0 | 0 | 62 |
| CNc1nc(-c2ccc3c(N)n[nH]c3c2)cc(N2C[C@@H](C(=O)NC3CCCCC3)OC[C@H]2C)n1 [GSK2375584] | 0 | 0 | 0 | 35 | 0 | 0 | 0 | 0 | 0 | 0 | 0 | 0 | 15 | 9 | 17 | 2 | 10 | 0 | 0 | 18 |
| Cl.Cl.Cl.N#Cc1ccc(CCNc2nccc(-c3cccc(CN4CCNCC4)c3)n2)cc1 [GSK2137462] | 0 | 0 | 1 | 0 | 8 | 0 | 15 | 5 | 0 | 0 | 0 | 8 | 21 | 4 | 0 | 0 | 0 | 6 | 25 | 0 |
| Fc1ccc(-c2nc[nH]c2-c2ccncc2)cc1 [SB-217360] | 0 | 0 | 0 | 0 | 5 | 3 | 0 | 18 | 0 | 0 | 0 | 2 | 10 | 0 | 0 | 0 | 12 | 4 | 0 | 30 |
| Cc1ccc(NC(=O)c2ccc(Cl)cc2)cc1-c1ccc(C(=O)Nc2ccncc2)cc1 [GSK1398467] | 100 | 19 | 30 | 3 | 0 | 0 | 12 | 0 | 0 | 0 | 0 | 0 | 13 | 3 | 24 | 0 | 36 | 80 | 0 | 0 |
| COC(=O)C(NC(=O)NC1CCN(c2ccnc(Nc3ccc(F)cc3)n2)C1)c1ccccc1 (stereo not drawn) [GSK1379712] | 0 | 30 | 7 | 18 | 0 | 0 | 6 | 0 | 0 | 6 | 0 | 0 | 1 | 2 | 18 | 6 | 0 | 7 | 1 | 8 |
| CC(=O)c1c(C)c2cnc(Nc3ccn(C)n3)nc2n(C2CCCC2)c1=O | 0 | 0 | 10 | 0 | 0 | 0 | 0 | 0 | 0 | 0 | 0 | 24 | 0 | 0 | 0 | 0 | 0 | 0 | 12 | 0 |
| CC(=O)c1c(C)c2cnc(Nc3ccc(N4CCNCC4)cn3)nc2n(C2CCCC2)c1=O | 0 | 0 | 0 | 89 | 0 | 0 | 0 | 0 | 0 | 14 | 0 | 17 | 0 | 0 | 0 | 0 | 6 | 0 | 0 | 13 |
| CCCCc1nn2ncccc2c1-c1ccnc(NC2CC2)n1 [GW684374] | 0 | 0 | 0 | 0 | 19 | 0 | 3 | 0 | 0 | 6 | 0 | 0 | 0 | 0 | 0 | 0 | 0 | 0 | 0 | 0 |
| CNCc1ccc2nc(NC(=O)c3ccc(C(C)(C)C)cc3)cn2c1 | 10 | 12 | 0 | 0 | 15 | 98.9 | 19 | 21 | 0 | 4 | 22 | 0 | 0 | 0 | 0 | 5 | 0 | 0 | 9 | 4 |
| CC(C)c1cc(-c2ccc3c(N)n[nH]c3c2)nc(N)n1 [GSK2250882] | 0 | 0 | 0 | 0 | 0 | 0 | 0 | 2 | 2 | 1 | 0 | 0 | 1 | 0 | 23 | 0 | 0 | 9 | 0 | 0 |
| COc1ccc(Nc2nccc(N3CCC(NC(=O)c4cc5ccccc5s4)C3)n2)cc1 (stereo not drawn) [GSK1379738] | 0 | 0 | 0 | 23 | 86 | 0 | 5 | 0 | 0 | 29 | 0 | 2 | 0 | 0 | 0 | 0 | 0 | 0 | 3 | 0 |
| O=c1cc(N2CCOCC2)nc2n(Cc3cccc(Cl)c3Cl)c3ccccc3n12 [GSK2299009] | 0 | 39 | 0 | 0 | 15 | 3 | 7 | 21 | 0 | 0 | 0 | 0 | 0 | 0 | 32 | 0 | 7 | 0 | 0 | 23 |
| CC[C@@H]1CO[C@H](C(=O)Nc2ccccc2)CN1c1cc(-c2ccc3c(N)n[nH]c3c2)nc(NC)n1 [GSK2376236] | 0 | 5 | 0 | 0 | 21 | 0 | 21 | 0 | 0 | 0 | 0 | 0 | 0 | 0 | 0 | 0 | 0 | 5 | 0 | 0 |
| O=C(Nc1n[nH]c2nc(-c3ccco3)c(Br)cc12)C1CCN(Cc2ccccc2)C1.O=C(O)[C@H](O)[C@@H](O)C(=O)O (stereo not drawn) [SB-742034] | 0 | 11 | 2 | 0 | 25 | 12 | 18 | 21 | 24 | 0 | 14 | 2 | 0 | 0 | 5 | 5 | 27 | 14 | 0 | 14 |
